Screening data: PubChem BioAssay, Broad Institute
The list is not random: actives were taken first. Their share in the collection is about 4.1%.
NSD2 HMT inh = NSD2 histone methyltransferase inhibitors, primary screen, biochemical, AlphaScreen, single concentration, set 2; Histone-lysine N-methyltransferase NSD2 (Homo sapiens), O96028; NSD2 peptide methylation, 120 min; inhibition, % at 12.5 µM; 310,000 compounds, 0.54% hits; in the data active means inhibition above about 50%
Env fusion inh = inhibitors of HIV-1 Env-driven cell-cell fusion, primary screen, HeLa-JRFL effector, CEM21 target cells, luciferase | inhibition, % at 12.3 µM | 360,000 compounds, 1.1% hits | AID 651610, 2012;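 active means mean replicate inhibition score of at least 50 and every replicate individually at or above 50; inconclusive means only one of the two criteria met; inactive means mean below 50 and not all replicates reaching 50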
PglD inh = C. jejuni PglD acetyltransferase inhibitors, primary screen, biochemical, DTNB colorimetric, single point | 360,000 compounds, 0.098% hits | UDP-N-acetylbacillosamine N-acetyltransferase PglD (Campylobacter jejuni) | AID 602405, 2012 | purified PglD enzyme, DTNB colorimetric CoA detection | inhibition, % at 12.5 µM; in the data active means inhibition above about 16%, passing the limit was not always enough; inconclusive means no clear call, values can overlap the other calls
Casp6 inh = human caspase-6 inhibitors, primary screen, biochemical, VEID-R110 fluorescence, single point, set 2; P55212; purified caspase-6, Z-VEID-R110 cleavage fluorescence; inhibition, % at 12.5 µM; 350,000 compounds, 0.53% hits;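 active means mean inhibition across replicates at least about 35%, with every replicate also reaching that limit, limit read from the data; inconclusive means only one of the two criteria met; inactive means neither criterion met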
Target sequence (P55212 24-179 limits assumed): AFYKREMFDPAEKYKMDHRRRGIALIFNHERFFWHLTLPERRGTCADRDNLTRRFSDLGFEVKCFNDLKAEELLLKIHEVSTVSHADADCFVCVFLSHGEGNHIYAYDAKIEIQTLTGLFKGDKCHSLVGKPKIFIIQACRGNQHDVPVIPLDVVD
Target sequence (P55212 194-293 limits assumed): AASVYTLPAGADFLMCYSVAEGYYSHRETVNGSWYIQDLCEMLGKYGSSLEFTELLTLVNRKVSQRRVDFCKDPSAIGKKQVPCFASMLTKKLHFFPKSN
ALR H2O2 inh = inhibitors of human ALR sulfhydryl oxidase, primary screen, biochemical, H2O2 detection, HRP-luminol luminescence, single point; purified ALR, DTT oxidation; inhibition, % (concentration not given with the values); 290,000 compounds, 3.8% hits;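 active means mean replicate inhibition above about 79%, with every replicate also reaching it, limit read from the data; inconclusive means only one of the two criteria met; inactive means mean below limit and not every replicate reaching it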
Target sequence (P55789 whole entry, looked up): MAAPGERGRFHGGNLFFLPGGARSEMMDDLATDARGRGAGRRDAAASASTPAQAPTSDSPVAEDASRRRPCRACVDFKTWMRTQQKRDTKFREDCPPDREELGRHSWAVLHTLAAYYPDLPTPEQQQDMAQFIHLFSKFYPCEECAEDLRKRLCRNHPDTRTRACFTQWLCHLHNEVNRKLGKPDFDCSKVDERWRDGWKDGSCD
CFTR F508del cor = F508del CFTR correction, initial screen, CFBE line, single point. CFBE cells, YFP halide quenching; stimulated with forskolin plus potentiator P3; % fluorescence drop versus neutral controls. activity (quench increase), % at 7.58 µM. 350,000 compounds, 0.36% hits. AID 720511, 2013;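 active means mean added fluorescence quench of at least 8% versus neutral control, with both replicates also reaching 8%; inconclusive means only one of the mean or replicate conditions met; inactive means mean below 8% and not both replicates reaching 8%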;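 further: cells transiently co-express mutant CFTR-F508del with the halide-sensitive YFP; corrector assay measuring rescue of mutant channel to the surface after 24 h compound exposure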
Numbers stand for hits; . = inactive; ? = inconclusive; / = not tested or not shown; [ ] = another dose, or the depositor's remark.

SMILES | NSD2 HMT inh | Env fusion inh | PglD inh | Casp6 inh | ALR H2O2 inh | CFTR F508del cor
Cn1c(=O)[nH]c(=O)c2c1nc(Br)n2CC(O)COc1ccccc1 (stereo not given) | . | / | . | . | . | .
CC(=O)Nc1ccc(NC(=O)c2ccc3c(c2)CCN3S(C)(=O)=O)cc1 | . | . | / | . | . | .
C[C@H](CO)N1C[C@H](C)[C@@H](CN(C)Cc2cccnc2)Oc2ncc(C#CC3(O)CCCC3)cc2C1=O | / | . | . | . | / | .
COc1cc(-c2nc3cccc(C)n3c2NCC2CCCO2)ccc1O (stereo not given) | . | . | / | . | 99 | .
COCC#Cc1ccc([C@@H]2[C@@H](CO)N3CCCCN(Cc4cncnc4)C[C@@H]23)cc1 | / | / | . | . | / | .
CCCNC(=O)N1CC2(CN(C(=O)c3cccc(F)c3)C2)c2c([nH]c3cc(OC)ccc23)[C@@H]1CO | / | / | / | . | / | .
O=C(C[C@@H]1CC[C@@H]2[C@H](COC[C@@H](O)CN2C(=O)Nc2cccc(F)c2)O1)NCc1ccccc1F | / | / | . | . | / | .
CCOc1ccccc1OCCC(=O)NNC(=O)Cn1nc(C)cc1C | . | . | . | 46 | . | .
O=C(C[C@@H]1C=C[C@H](NC(=O)Cc2cccnc2)[C@@H](CO)O1)Nc1ccccc1 | / | . | . | . | / | .
COc1ccc(NC(=O)Nc2ccc3c(c2)C(=O)N([C@@H](C)CO)C[C@H](C)[C@H](CN(C)C(=O)c2ccccc2)OCCCC[C@H](C)O3)cc1 | / | 56[16.7 µM] | . | . | / | .
O=C1CC(N2CCN(c3ccc(O)cc3)CC2)C(=O)N1c1ccc2c(c1)OCO2 (stereo not given) | . | . | / | . | 99 | .
Cc1noc(C)c1NC(=O)N(C)C[C@@H]1Oc2ccc(NC(=O)Nc3ccc(F)cc3)cc2CC(=O)N([C@@H](C)CO)C[C@@H]1C | / | . | . | . | / | .
CN(C[C@H](Cc1ccccc1)N(C[C@H](Cc1ccccc1)N(CCc1cc(C(F)(F)F)cc(C(F)(F)F)c1)N=O)N=O)N=O | / | 56 | . | . | . | .
Nc1cc(Nc2ccccc2)ccn1 | . | . | . | . | . | .
CC(=O)Oc1ccc2c(=O)c(Oc3ccccc3)coc2c1OC(C)=O | . | . | . | / | 99 | /
CCc1ccc2oc(C(=O)NCc3ccncc3)c(C)c2c1 | . | 62 | . | / | . | /
CC=Cc1ccc2n(c1=O)C[C@H]1[C@H](CO)[C@@H](C(=O)NCC3CC3)[C@@H]2N1S(=O)(=O)c1cn(C)cn1 (mixture of isomers) | / | / | . | / | / | .
CS(=O)(=O)N1CCc2cc(C(=O)Nc3ccc(O)cc3)ccc21 | . | . | . | . | 99 | .
COC(=O)Nc1ccc(NC(C)=O)cc1 | . | . | . | . | . | /
CCC(/C=C1\Sc2ccc(OC)cc2N1CC)=C\c1sc2ccc(OC)cc2[n+]1CCCS(=O)(=O)[O-] | . | . | . | . | 97 | .
CN(C)c1nc(OCCNC(=O)COc2ccc(Cl)cc2Cl)nc(N(C)C)n1 | . | 44.4 | . | / | . | /
Cc1ccc(Nc2c(-c3ccco3)nc3ccccn23)cc1 | . | . | . | . | 99 | .
Cc1ccccc1-c1nc(CS(=O)CC(=O)NCCc2ccc(Cl)cc2)c(C)o1 (stereo not given) | . | . | . | . | 97.7 | .
C[C@H](CO)N1C[C@H](C)[C@H](CN(C)S(=O)(=O)c2ccc(F)cc2)Oc2c(NC(=O)Nc3cccc4ccccc34)cccc2C1=O | / | . | / | . | / | .
COc1ccc2c3c([nH]c2c1)[C@@H](CO)N(C(=O)Nc1ccc(F)cc1)CC31CCN(C(=O)c2ccccn2)CC1 | / | / | / | . | / | .
SMILES | NSD2 HMT inh | Env fusion inh | PglD inh | Casp6 inh | ALR H2O2 inh | CFTR F508del cor
COc1cc(/C=N/NC(=O)c2cc[n+]([O-])cc2)ccc1O | . | . | . | . | 99 | .
CC(C)NC(=O)N[C@@H]1C=C[C@@H](CC(=O)O)O[C@H]1CO | / | . | . | . | / | .
Nc1ccc(C(=O)OCCc2ccccc2)cc1 | / | . | . | . | / | .
C[C@H](CO)N1C[C@H](C)[C@H](CN(C)Cc2ccc(C(F)(F)F)cc2)OCCCC[C@H](C)Oc2ccc(NC(=O)Nc3ccc(C(F)(F)F)cc3)cc2C1=O | / | 66[16.7 µM] | . | / | / | .
CCOc1ccc(/C(O)=C2/C(=O)C(=O)N(c3nc(C)c(C)s3)C2c2ccco2)cc1 (stereo not given) | . | / | . | / | . | /
CCN(CC(=O)Nc1ccc(NC(C)=O)cc1)C(=O)CSCC(=O)Nc1ccc(C)cc1 | . | . | . | . | . | .
CSc1nc(O)c(Nc2cccc(Cl)c2)c(=O)[nH]1 | . | . | . | . | 89 | .
CCCCC[n+]1cccc2c3ccccc3ccc21 | . | 97.3 | / | . | . | .
O=C(O)CC1(c2ccccc2)C(=O)c2ccccc2C1=O | . | . | . | / | . | /
C[C@H]1CCCCO[C@H](CN(C)Cc2ccc(Cl)c(Cl)c2)[C@@H](C)CN([C@@H](C)CO)C(=O)c2cc(NC(=O)Nc3ccc(F)cc3)ccc2O1 | / | 72[16.7 µM] | . | . | / | .
Cc1nc(SCC(=O)N2CCN(c3ccccc3)CC2)n[nH]1 | . | . | . | . | 99 | .
COc1cccc(CNC(=O)C[C@@H]2C=C[C@H](NC(=O)C3CCC3)[C@H](CO)O2)c1 | / | 65[16.7 µM] | . | . | / | .
O=C(O)c1ccc(Sc2nnc(-c3cccc(Br)c3)o2)c([N+](=O)[O-])c1 | . | . | . | / | 99 | /
Nc1cc(=O)[nH]n1C1CCN(c2ccccc2)CC1 | . | . | . | / | 94 | /
COC(=O)c1sc(-c2ccc(C(C)(C)C)cc2)cc1NC(=O)c1ccccc1C(=O)O | . | . | / | . | 92 | .
COc1cc(-c2n[nH]c(=S)n2-c2cc(C(F)(F)F)ccc2Cl)cc(OC)c1OC | . | . | / | / | . | /
Oc1cccc(Nc2nc(N3CCOCC3)nc(N3CCOCC3)n2)c1 | . | . | . | . | 84 | .
CCC(=O)N1CC(=O)N2[C@H](CO)[C@H](c3ccc(C#Cc4cccc(F)c4)cc3)[C@H]2C1 | / | / | / | . | / | .
O=C(c1ccncc1)N1C[C@@H]2[C@H](c3ccccc31)[C@H](CO)N2Cc1ccc(F)cc1 | / | / | . | / | / | .
N#Cc1c(-c2ccccc2)nc(SCC(=O)Nc2ccccc2)[nH]c1=O | . | . | . | / | 98 | /
OCC1CCCN(C(=S)Nc2ccc(Nc3ccccc3)cc2)C1 (stereo not given) | . | . | . | . | 99.6 | .
Cc1cccc2nc(-c3ccco3)c(Nc3ccc4c(c3)OCCO4)n12 | . | . | / | . | 95 | .
COCC(=O)N[C@H]1C=C[C@H](CC(=O)NCc2ccccc2OC)O[C@@H]1CO | / | . | . | . | / | .
CCS(=O)(=O)Nc1ccc2c(c1)C(=O)N(C)C[C@@H](OC)[C@H](C)CN(C(=O)COC)[C@H](C)CO2 | / | ? | . | . | / | .
Cc1ccc(CN2CCSc3ccc(C(=O)NCc4cccnc4)cc32)cc1 | . | . | . | / | . | /
CC(=O)C1=C(O)C(=O)N(c2cccnc2)C1c1cccc([N+](=O)[O-])c1 (stereo not given) | . | . | / | . | . | .
C[C@@H]1CN([C@@H](C)CO)S(=O)(=O)c2ccc(C#CC3CC3)cc2O[C@H]1CN(C)Cc1cncnc1 | / | . | / | / | / | .
COc1ccc(/C=N/NC(=O)c2ccncc2)cc1OC | . | . | . | . | . | .
COc1ccc2c(c1)[C@H]1[C@H](CO2)[C@H](c2ccccc2)[C@]2(C)C(=O)Nc3cc(OC)c(OC)cc3C(=O)N12 | / | 102 | . | . | / | .
